From PubChem BioAssay (Tox21)
Inconclusive results are not listed. The source made the active and inactive calls. Unless noted, the call rests on the fitted dose curve.

Legend:
[1] = Nuclear factor erythroid 2-related factor 2/antioxidant responsive element (Nrf2/ARE) small molecule agonists: qHTS cell viability counter screen in human keratinocytes (AID 1919968; active means well fitted curve in the direction sought with a large enough effect in the repeat runs; an effect the other way counts as inactive or inconclusive; further: nearly all actives have a fitted effect of over 55% in size)
Outline: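 Seed 1,500 KeratinoSens cells per well, then incubate 5 h at 37 C/5% CO2. Add compounds in DMSO and incubate 23 h. Add CellTiter-Fluor, wait 1 h and read fluorescence.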

[2] = Nuclear factor erythroid 2-related factor 2/antioxidant responsive element (Nrf2/ARE) small molecule agonists: luciferase reporter gene qHTS assay in human keratinocytes (AID 1919969); further: nearly all actives have a fitted effect of over 35% in size
[3] = biological target: Gonadotropin-releasing hormone receptor (Homo sapiens) (UniProt P30968); assay: Human gonadotropin-releasing hormone receptor (GnRHR) small molecule agonists, calcium flux assay in GnRHR-HEK293 cells (AID 1920063); further: nearly all actives have a fitted effect of over 35% in size
Sequence of Gonadotropin-releasing hormone receptor (Homo sapiens) (P30968 whole entry, looked up): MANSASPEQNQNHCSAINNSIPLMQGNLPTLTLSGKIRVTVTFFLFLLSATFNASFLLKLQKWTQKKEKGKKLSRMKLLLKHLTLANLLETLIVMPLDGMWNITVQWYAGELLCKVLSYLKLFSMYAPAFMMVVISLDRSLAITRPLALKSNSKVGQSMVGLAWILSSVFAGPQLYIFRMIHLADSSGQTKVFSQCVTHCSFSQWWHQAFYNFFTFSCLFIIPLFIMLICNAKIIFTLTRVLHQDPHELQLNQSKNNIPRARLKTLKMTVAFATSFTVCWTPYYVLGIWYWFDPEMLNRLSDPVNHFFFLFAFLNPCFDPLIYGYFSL
Outline: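 Cells: HEK293 stably expressing human GnRHR. Steps: overnight (18 h) culture, 1 h calcium dye loading at 37 C, compound addition, kinetic fluorescence read at 480/540 nm. Each compound tested at 15 concentrations in triplicate.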

[4] = biological target: KiSS-1 receptor (Homo sapiens) (UniProt Q969F8); assay: Human kisspeptin (KISS1R) small molecule agonists, calcium flux assay in KISS1R-HEK293 cells (AID 1920064; active means well fitted curve in the direction sought with a large enough effect in the repeat runs; an effect the other way counts as inactive or inconclusive)
Sequence of KiSS-1 receptor (Homo sapiens) (Q969F8 whole entry, looked up): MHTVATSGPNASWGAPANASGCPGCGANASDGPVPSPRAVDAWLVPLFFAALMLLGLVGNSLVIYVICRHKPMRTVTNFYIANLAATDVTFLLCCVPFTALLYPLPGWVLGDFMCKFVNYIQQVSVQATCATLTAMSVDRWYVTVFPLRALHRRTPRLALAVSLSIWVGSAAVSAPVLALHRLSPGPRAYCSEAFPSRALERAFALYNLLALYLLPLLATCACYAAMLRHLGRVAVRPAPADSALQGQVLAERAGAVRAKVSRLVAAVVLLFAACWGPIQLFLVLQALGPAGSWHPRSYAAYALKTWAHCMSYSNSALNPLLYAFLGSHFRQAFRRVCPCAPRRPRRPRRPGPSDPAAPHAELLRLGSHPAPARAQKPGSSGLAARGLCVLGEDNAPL
Outline: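 Cells plated and incubated 18 h; dye added, 1 h at 37 C; compounds in DMSO pinned in; signal read at 480/540 nm every second for 3 min. Each compound tested at 15 concentrations in triplicate.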

[5] = G protein-coupled receptor (GPCR) small molecule agonists, calcium flux assay: HEK293 wild type cell line counter screen (AID 1920065)
Outline: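 Counter-screen of the Tox21 10K library for non-specific calcium release: dye-loaded cells received compounds in DMSO and were monitored by kinetic fluorescence (480/540 nm, 3 min). Fifteen concentrations, run in triplicate.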

[6] = p53 small molecule agonists, cell-based qHTS assay with human liver microsomes (AID 1963577);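 further: p53 response element beta-lactamase reporter cells with liver microsomes plus NADPH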
Outline: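 In this qHTS, p53 response-element beta-lactamase cells receive test compound together with a microsome/NADPH activating system (0.5 mg/mL final each) and are incubated 16 h at 37 C before LiveBLAzer fluorescence detection.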

[7] = p53 small molecule agonists, cell-based qHTS assay with rat liver microsomes (AID 1963578)
Outline: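 Agonist mode in p53RE-bla reporter cells, with compounds co-incubated 16 h at 37 C alongside 0.5 mg/mL rat liver microsomes and 0.5 mg/mL NADPH (final), followed by a 2 h LiveBLAzer detection step.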

[8] = p53 small molecule agonists, cell-based qHTS assay with human liver microsomes: qHTS cell viability counter screen (AID 1963579); further: nearly all actives have a fitted effect of over 45% in size
Outline: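 Metabolically activated exposure: compounds, human liver microsomes and NADPH (0.5 mg/mL final apiece) were added to p53RE-bla cells seeded 5 h earlier, left 16 h at 37 C, and then assessed for viability by CellTiter-Glo luminescence.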

[9] = p53 small molecule agonists, cell-based qHTS assay with rat liver microsomes: qHTS cell viability counter screen (AID 1963580); further: nearly all actives have a fitted effect of over 45% in size
Outline: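 In HCT-116 cells carrying a p53 response element-bla reporter, compounds were metabolically activated in situ by rat liver microsomes with NADPH over 16 h. Cell ATP content then served as the cytotoxicity measure.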

[10] = p53 small molecule agonists, cell-based qHTS assay: qHTS cell viability counter screen (AID 1963581); further: nearly all actives have a fitted effect of over 45% in size
Outline: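 Cells: HCT-116 with p53 response element-driven beta-lactamase. Treatment: 16 h, 37 C, compounds in DMSO. Read: CellTiter-Glo luminescence after 30 min RT.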

[11] = p53 small molecule agonists, cell-based qHTS assay (AID 1963582; active means well fitted activation curve with a large enough effect in the signal ratio in the repeat runs, not every such curve was filed as active; the % refers to the signal ratio)
Outline: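 Quantitative HTS in p53RE-bla cells: after a 5 h settling period, compounds delivered in DMSO were left on cells for 16 h at 37 C, and reporter induction was measured as fluorescence following 2 h substrate loading.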

[12] = biological target: Muscarinic acetylcholine receptor M1 (Homo sapiens) (UniProt P11229); assay: Cholinergic receptor muscarinic 1 (CHRM1) small molecule antagonists, cell-based qHTS assay (AID 1963588); further: nearly all actives have a fitted effect of over 40% in size
Sequence of Muscarinic acetylcholine receptor M1 (Homo sapiens) (P11229 whole entry, looked up): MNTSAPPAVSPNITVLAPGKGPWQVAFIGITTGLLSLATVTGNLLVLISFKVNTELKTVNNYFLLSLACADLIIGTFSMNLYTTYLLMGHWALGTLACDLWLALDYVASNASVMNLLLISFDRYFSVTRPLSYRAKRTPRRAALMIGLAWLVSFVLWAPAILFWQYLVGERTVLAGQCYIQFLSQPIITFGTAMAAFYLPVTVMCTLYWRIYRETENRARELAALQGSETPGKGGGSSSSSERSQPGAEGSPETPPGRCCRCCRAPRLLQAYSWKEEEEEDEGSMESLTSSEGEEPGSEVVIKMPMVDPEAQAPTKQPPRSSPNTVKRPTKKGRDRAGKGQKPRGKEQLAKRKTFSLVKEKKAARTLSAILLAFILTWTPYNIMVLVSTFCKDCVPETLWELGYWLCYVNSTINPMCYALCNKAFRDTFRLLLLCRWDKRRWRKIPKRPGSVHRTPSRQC
Outline: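 CHRM1-CHO calcium-flux assay, antagonist mode. Cells were seeded 18 h, dye-loaded 1 h at 37 C and given compound for 5 min at RT, then acetylcholine was added at 50nM. FDSS fluorescence was read 3 min; 15 concentrations, three runs.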

[13] = biological target: Muscarinic acetylcholine receptor M1 (Homo sapiens) (UniProt P11229); assay: Cholinergic receptor muscarinic 1 (CHRM1) small molecule agonists, cell-based qHTS assay (AID 1963589); further: nearly all actives have a fitted effect of over 35% in size
Outline: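 Agonist-mode qHTS in CHO cells stably carrying human muscarinic M1. Intracellular calcium is tracked by fluorescence every second after compound transfer; each compound runs at 15 concentrations in three independent runs.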

[14] = cAMP Responsive Elements (CRE) small molecule antagonists, cell-based qHTS assay (AID 1963591; active means well fitted inhibition curve with a large enough effect in the signal ratio in the repeat runs, not every such curve was filed as active; the % refers to the signal ratio)
Outline: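 Antagonist mode: test compounds are co-incubated with the adenylyl cyclase activator NKH477 (0.25 uM final) on CRE-bla HEK293T cells for 3 h at 37 °C, followed by LiveBLAzer substrate loading.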

[15] = biological target: Beta-2 adrenergic receptor (Homo sapiens) (UniProt P07550); assay: Adrenergic beta2 receptor (ADRB2) small molecule antagonists, cell-based qHTS assay (AID 1963592); further: series mostly up to about 92 µM; nearly all actives have a fitted effect of over 50% in size
Sequence of Beta-2 adrenergic receptor (Homo sapiens) (P07550 whole entry, looked up): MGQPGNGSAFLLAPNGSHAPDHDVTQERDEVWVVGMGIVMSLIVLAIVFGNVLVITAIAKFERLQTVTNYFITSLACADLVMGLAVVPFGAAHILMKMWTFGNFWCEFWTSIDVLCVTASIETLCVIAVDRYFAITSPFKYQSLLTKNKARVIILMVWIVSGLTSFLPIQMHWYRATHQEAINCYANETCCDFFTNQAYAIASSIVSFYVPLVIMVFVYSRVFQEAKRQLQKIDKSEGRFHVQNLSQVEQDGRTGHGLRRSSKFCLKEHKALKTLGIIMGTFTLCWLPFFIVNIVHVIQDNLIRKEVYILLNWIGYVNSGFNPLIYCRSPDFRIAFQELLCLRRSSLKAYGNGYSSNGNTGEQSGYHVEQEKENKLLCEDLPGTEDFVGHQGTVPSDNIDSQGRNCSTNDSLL
Outline: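 Cells (CHO, stable ADRB2 overexpression) incubated 18-20hr at 37C; compounds added from DMSO; agonist mix (1nM isoproterenol, 100uM IBMX, 25uM Ro-20-1724) added; 0.5hr RT; d2-cAMP and anti-cAMP-cryptate added; 1hr RT; 665/615 nm read.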

[16] = biological target: D(2) dopamine receptor (Homo sapiens) (UniProt P14416); assay: Dopamine D2 receptor (DRD2) small molecule agonists, cell-based qHTS assay (AID 1963594); further: nearly all actives have a fitted effect of over 35% in size
Sequence of D(2) dopamine receptor (Homo sapiens) (P14416 whole entry, looked up): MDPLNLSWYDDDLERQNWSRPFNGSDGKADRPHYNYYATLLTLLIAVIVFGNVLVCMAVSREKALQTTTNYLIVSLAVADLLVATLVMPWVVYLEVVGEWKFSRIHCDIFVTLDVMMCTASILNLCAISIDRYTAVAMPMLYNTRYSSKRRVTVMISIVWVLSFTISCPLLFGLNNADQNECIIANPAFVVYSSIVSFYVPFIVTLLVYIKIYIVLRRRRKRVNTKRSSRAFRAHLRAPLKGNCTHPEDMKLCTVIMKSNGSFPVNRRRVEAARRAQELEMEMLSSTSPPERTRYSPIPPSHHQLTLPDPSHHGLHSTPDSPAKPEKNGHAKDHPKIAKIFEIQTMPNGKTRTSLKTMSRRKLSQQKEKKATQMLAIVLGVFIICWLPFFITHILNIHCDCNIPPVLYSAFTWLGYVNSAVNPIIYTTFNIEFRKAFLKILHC
Outline: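 HEK293 cells stably expressing DRD2 were cultured 24 h at 37 C, then given Ro20-1724 (0.1 mM final) and compounds for 10 min at room temperature. NKH477 (200nM) was then added for 30 min. cAMP was read by HTRF.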

[17] = biological target: D(2) dopamine receptor (Homo sapiens) (UniProt P14416); assay: Dopamine D2 receptor (DRD2) small molecule antagonists, cell-based qHTS assay (AID 1963595; active means well fitted inhibition curve with a large enough effect in the signal ratio in the repeat runs, with a control signal flat; the % refers to the signal ratio)
Outline: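 Cells were plated and grown for 24 h at 37 °C. Ro20-1724 (0.1 mM final) went in first, then compound for 10 min. NKH477 (200 nM) with quinpirole (12 nM) followed for 30 min at RT, then HTRF detection reagents for 1 h.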

[18] = biological target: 5-hydroxytryptamine receptor 2A (Homo sapiens) (UniProt P28223); assay: 5-hydroxytryptamine receptor 2A (HTR2A) small molecule agonists, cell-based qHTS assay (AID 1963587); further: nearly all actives have a fitted effect of over 30% in size
Sequence of 5-hydroxytryptamine receptor 2A (Homo sapiens) (P28223 whole entry, looked up): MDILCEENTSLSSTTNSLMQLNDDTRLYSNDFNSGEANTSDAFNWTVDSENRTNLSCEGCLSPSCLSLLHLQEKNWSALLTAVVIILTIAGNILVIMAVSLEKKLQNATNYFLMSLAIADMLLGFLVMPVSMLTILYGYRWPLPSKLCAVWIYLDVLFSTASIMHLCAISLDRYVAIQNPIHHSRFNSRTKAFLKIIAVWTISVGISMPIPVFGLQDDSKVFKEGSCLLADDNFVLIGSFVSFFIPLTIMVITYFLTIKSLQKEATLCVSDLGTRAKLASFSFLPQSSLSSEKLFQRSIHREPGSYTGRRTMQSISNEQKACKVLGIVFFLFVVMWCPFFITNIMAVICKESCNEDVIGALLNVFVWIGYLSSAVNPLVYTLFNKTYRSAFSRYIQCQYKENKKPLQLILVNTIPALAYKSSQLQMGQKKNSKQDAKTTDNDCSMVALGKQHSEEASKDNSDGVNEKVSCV
Outline: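 HTR2A-CHO cells, plated 18 h at 37 C/5% CO2, dye-loaded 1 h at 37 C; compounds in DMSO added by pin tool (agonist mode). Intracellular calcium flux read as kinetic fluorescence on FDSS over 2 min at 1 s intervals.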

[19] = cAMP Responsive Elements (CRE) small molecule agonists, cell-based qHTS assay (AID 1963590)
Outline: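 Agonist mode qHTS in CRE-bla HEK 293T cells: compounds dosed from DMSO for 3 h at 37 C/5% CO2, followed by LiveBLAzer B/G FRET substrate for 2 h at room temperature.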

[20] = biological target: Beta-2 adrenergic receptor (Homo sapiens) (UniProt P07550); assay: Adrenergic beta2 receptor (ADRB2) small molecule agonists, cell-based qHTS assay (AID 1963593);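 further: CHO cells stably overexpressing human ADRB2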
Outline: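 CHO cells stably over-expressing ADRB2 were plated overnight at 37C, then dosed with compounds plus a stimulation mix containing 100uM IBMX and 25uM Ro-20-1724 for 0.5hr at room temperature. cAMP was measured by HTRF competition, 1hr.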

Measured: Potency

Fc1ccccc1-c1ccccc1
not listed: [18] | [19] | [20]
inactive: all other assays above

CC1=C(O)C(=O)C(C)O1 (stereo not given)
inactive: all assays above

Cc1cccc2c1ccc1ccccc12
not listed: [20]
inactive: all other assays above

CC(C)C(=O)O
not listed: [14] | [18]
inactive: all other assays above

CC1CCCC(=O)C1=O (stereo not given)
inactive: all assays above

C=CC(=O)OCCN(CC)CC
inactive: all assays above

C=CC(C)(O)CC/C=C(\C)CCC=C(C)C (stereo not given)
inactive: all assays above

CC/C=C/CCO
inactive: all assays above

Cc1oc(C)c(C(=O)Nc2ccccc2)c1C
inactive: all assays above

NC(=O)c1ccccc1Cl
not listed: [16] | [17]
inactive: all other assays above

CCc1ccc(C)nc1
not listed: [13] | [14] | [18]
inactive: all other assays above

COc1ccc2c(c1)CCCC2=O
not listed: [17]
inactive: all other assays above

Cc1ccc(S(=O)(=O)NC(=O)NC2CCCC2)cc1
inactive: all assays above

O=S(=O)(O)c1ccc2cc(O)c(S(=O)(=O)O)cc2c1
not listed: [13] | [18]
inactive: all other assays above

CC1(C)Oc2ccc(C#N)cc2[C@@H](N2CCCC2=O)[C@@H]1O
not listed: [16]
inactive: all other assays above
